Reference: PubChem BioAssay
Calls of active or inactive are those of the source. Unless noted, no rule for the calls is given here.

How the values were obtained:
[1] = tested on: Wnt5a (protein binding on small-molecule microarray); test: Wnt5a binders on small-molecule microarray, primary screen, biophysical, 635/667 nm fluorescence (AID 1142); details: 635 nm fluorescence, higher = more signal;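 also: fluorescence read at 667 nm with signal to noise per printed feature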
[2] = cell viability in Huh7 cells, primary screen, cytotoxicity control for HCV replication inhibitor project, CellTiter-Glo luminescence, basal, 48 h (AID 1143); details: Huh7 HCV replicon, higher = more signal, called active from +8 up or from −8 down;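 also: Huh7 hepatoma cells carrying a hepatitis C replication reporter with no stimulus; test concentration not given here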
[3] = P. aeruginosa biofilm formation inhibitors, primary screen, PAO1 strain, BacTiter-Glo luminescence, LB-PBS (AID 1144); details: 12 h, higher = more signal
[4] = CREB reporter modulators without forskolin, primary screen, cell-based, PC12, CRE-LacZ reporter, unstimulated (AID 1145); details: no forskolin, luminescence, 4.5 h, higher = more signal, called active from +8 up or from −8 down
[5] = CREB reporter modulators under forskolin, primary screen, cell-based, PC12, CRE-LacZ reporter, forskolin-stimulated (AID 1146); details: luminescence, 4.5 h, higher = more signal, called active from +8 up or from −8 down;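 also: PC12 cells with 6xCRE LacZ reporter stimulated by forskolin 10 µM; beta-galactosidase reporter signal reflecting CREB driven transcription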
[6] = target: Streptavidin (Streptomyces avidinii) (UniProt P22629); test: streptavidin binders on small-molecule microarray, primary screen, artefact control for SMM compound annotation, biophysical, 635/667 nm fluorescence (AID 1147); details: streptavidin binding, higher = more signal;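 also: signal reflects streptavidin binding to arrayed compounds as a control protein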
[7] = small-molecule binders of probe aInhba, primary screen, biochemical, small-molecule microarray, 635/667 nm fluorescence (AID 1148); details: higher = more signal;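 also: score merges 667nm spot fluorescence with signal-to-noise for antibody binding to printed compounds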
Torsin-1A (Homo sapiens) [8] = target: Torsin-1A (Homo sapiens) (UniProt O14656); test: torsin A binders from cell lysate, primary screen, small-molecule microarray, wild-type, 635/667 nm (AID 1149); details: COS7 hTOR1A-WT lysate, 635 nm fluorescence, higher = more signal
Torsin-1A (Homo sapiens) [9] = target: Torsin-1A (Homo sapiens) (UniProt O14656); test: small-molecule binders of mutant TOR1A in lysate, primary screen, cell lysate, small-molecule microarray, COS7 lysate, 635/667 nm fluorescence (AID 1150); details: COS7 hTOR1A mutant lysate, 635 nm fluorescence, higher = more signal;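 also: score pools 667 nm emission and signal to noise measuring lysate protein binding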
[10] = tested on: Sonic hedgehog protein (Shh); test: small-molecule binders of Shh protein, primary screen, biochemical, small-molecule microarray, 635/667 nm fluorescence (AID 1151); details: small-molecule microarray binding, 635 nm fluorescence; higher = more signal;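 also: Shh protein binding to compounds spotted on small-molecule microarray slides; score combines spot fluorescence intensity with signal-to-noise across triplicate slides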

Streptavidin (Streptomyces avidinii), sequence (P22629 whole entry, looked up): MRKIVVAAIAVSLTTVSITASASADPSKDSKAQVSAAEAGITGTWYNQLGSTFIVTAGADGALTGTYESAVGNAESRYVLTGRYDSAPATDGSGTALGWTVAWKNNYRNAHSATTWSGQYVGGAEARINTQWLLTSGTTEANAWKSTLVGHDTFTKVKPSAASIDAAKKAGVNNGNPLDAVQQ
Torsin-1A (Homo sapiens), sequence (O14656 whole entry, looked up): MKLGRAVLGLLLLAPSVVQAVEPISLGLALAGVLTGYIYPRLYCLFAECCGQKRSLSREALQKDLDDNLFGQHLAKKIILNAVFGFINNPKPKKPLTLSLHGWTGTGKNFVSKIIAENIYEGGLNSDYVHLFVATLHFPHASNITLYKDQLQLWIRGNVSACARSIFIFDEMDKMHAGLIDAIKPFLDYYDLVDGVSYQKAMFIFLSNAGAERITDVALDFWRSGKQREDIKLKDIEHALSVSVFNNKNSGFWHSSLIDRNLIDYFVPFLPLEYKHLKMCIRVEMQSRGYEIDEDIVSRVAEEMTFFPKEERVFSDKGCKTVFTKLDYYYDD

Compound | composite z-score [1] | z-score [2] | z-score [3] | z-score [4] | z-score [5] | composite z-score [6] | composite z-score [7] | composite z-score (Torsin-1A (Homo sapiens) [8]) | composite z-score (Torsin-1A (Homo sapiens) [9]) | composite z-score [10]
COC(=O)[C@@]1(Cc2ccccc2)[C@H]2c3cc(C(=O)N4CCCC4)n(C)c3C[C@H]2CN1C(=O)c1ccccc1 | 0.0131 | -1.6 (inactive) | 0.218 (inactive) | -0.182 (inactive) | 0.504 (inactive) | 1.64 | 0.271 | -0.212 | 0.0645 | -0.157
CN1CCC(CCCO)=CC1c1ccc(CN2CCCC2)cc1 (stereo not given) | 0.958 | -0.428 (inactive) | -0.692 (inactive) | -0.974 (inactive) | 0.239 (inactive) | 0.825 | 0.0096 | 3.12 | 2.86 | 2.08
COCCOC(=O)N1C(=O)[C@@]2(c3cc(C#CC4(O)CCCCCC4)ccc31)[C@H](C(=O)N1CCCCCCC1)[C@H]1C(=O)O[C@H](c3ccccc3)[C@H](c3ccccc3)N1[C@@H]2c1ccccc1OCCO | 0.647 | -5.2 (inactive) | 0.148 (inactive) | 0.749 (inactive) | -0.551 (inactive) | 1.96 | 1.22 | 0.601 | 1.26 | 1.37
CC1=C2[C@@H](CCc3ccccc3)OB(O)C[C@@H]2n2c(=O)n(-c3ccccc3)c(=O)n2C1 | 0.207 | -0.382 (inactive) | 0.909 (inactive) | 0.402 (inactive) | -0.826 (inactive) | 0.156 | -0.0405 | 0.0316 | 0.111 | 0.724
C=C[C@@H](COC(C)=O)N(Cc1ccc([N+](=O)[O-])cc1)S(=O)(=O)c1ccc(Br)cc1 | 0.191 | -1.97 (inactive) | -0.91 (inactive) | 0.661 (inactive) | 0.127 (inactive) | 0.861 | 0.0869 | 0.474 | 0.0176 | 0.956
COCCOC(=O)N1C(=O)[C@@]2(c3ccccc31)[C@H](C(=O)Nc1nc3ccccc3s1)[C@H]1C(=O)O[C@H](c3ccccc3)[C@H](c3ccccc3)N1[C@@H]2c1ccc(OCCO)cc1 | 0.931 | -2.34 (inactive) | -0.706 (inactive) | -0.878 (inactive) | -0.523 (inactive) | 0.82 | 0.038 | 0.488 | 1.25 | 1.12
COCCOC(=O)N1C(=O)[C@@]2(c3cc(C#CCC(C(=O)OC)C(=O)OC)ccc31)[C@H](c1ccccc1OCCO)N1[C@H](c3ccccc3)[C@H](c3ccccc3)OC(=O)[C@H]1[C@@H]2C(=O)N1CCc2cc(OC)c(OC)cc2C1 | -0.184 | -3.42 (inactive) | -1.52 (inactive) | -1.42 (inactive) | -1.16 (inactive) | 0.226 | -0.0774 | 0.298 | 0.619 | 1.88
CCOC(=O)[C@H]1C/C=C/C[C@H](C(=O)OCC)C(=O)O[C@H]2[C@@H](OC)O[C@H](CO)[C@@H](OC(=O)Nc3ccc4c(c3)OCO4)[C@@H]2OC1=O | 0.285 | -6.55 (inactive) | -0.353 (inactive) | 0.484 (inactive) | -1.61 (inactive) | -0.0265 | 0.0342 | 0.687 | 0.126 | 0.903
COCCCNC(=O)[C@@]1(C)c2ccccc2C(=O)N(Cc2cc(C(F)(F)F)cc(C(F)(F)F)c2)[C@H]1c1ccc(CO)cc1 | -0.676 | -2.82 (inactive) | -0.417 (inactive) | 0.468 (inactive) | 0.243 (inactive) | -0.673 | -0.0675 | -1.37 | -1.27 | -0.207
C[C@]1(C(=O)NCc2ccccc2)c2ccccc2C(=O)N(Cc2ccc(OC(F)(F)F)cc2)[C@H]1c1ccc(CO)cc1 | 0.272 | -3.15 (inactive) | -0.808 (inactive) | 0.414 (inactive) | -0.958 (inactive) | -0.232 | -0.0719 | -0.0977 | 0.223 | -0.135
CC(C)c1ccc(NN2C(C(O)c3ccc(N(C)C)cc3)C=CC3C(=O)N(c4ccccc4)C(=O)C32)cc1 (stereo not given) | 0.125 | -1.1 (inactive) | -0.666 (inactive) | -0.133 (inactive) | 0.856 (inactive) | 1.76 | 0.268 | 0.074 | 0.658 | -0.0206
COC(=O)[C@@]1(Cc2ccccc2)[C@H]2c3cc(C(=O)N(C)C)n(Cc4cc(C)n(C)n4)c3C[C@H]2CN1C(=O)c1ccccc1 | 0.0704 | -1.31 (inactive) | 0.381 (inactive) | 2.3 (inactive) | 1.92 (inactive) | 1.63 | 0.606 | 1.31 | 1.99 | 0.278
O=C1O[C@H](c2ccccc2)[C@H](c2ccccc2)N2[C@H]1[C@@H](C(=O)O)[C@]1(C(=O)Nc3ccc(C#CC4(O)CCCCCC4)cc31)[C@H]2c1ccc(OCCO)cc1 | -0.0477 | -0.551 (inactive) | -1.01 (inactive) | 5.5 (inactive) | 14.7 (active) | 1.52 | 0.122 | 0.477 | 0.617 | 0.258
C=C(COC)C(=O)CC[C@H](OC(C)=O)c1cccc(OCCO)c1 | 0.145 | -3.15 (inactive) | 0.198 (inactive) | 0.942 (inactive) | 0.203 (inactive) | -1.1 | -0.142 | 0.315 | 0.142 | 0.9
O=C1O[C@H](c2ccccc2)[C@H](c2ccccc2)N2[C@H]1[C@@H](C(=O)O)[C@]1(C(=O)Nc3ccc(C#CC4=CCCCC4)cc31)[C@H]2c1ccc(OCCO)cc1 | 1.04 | -1.89 (inactive) | -1.37 (inactive) | 0.0816 (inactive) | 3.42 (inactive) | 1.22 | 0.201 | 0.586 | 1.16 | 1.09
CCN(CC)c1ccc(N2CC=CC34O[C@@H]5/C=C\CCCOC(=O)C5[C@H]3C(=O)N(C(CO)C(C)C)[C@@H]4C2=O)cc1 (stereo not given in full) | -0.297 | -0.245 (inactive) | 2.75 (inactive) | -0.0939 (inactive) | 0.119 (inactive) | -0.819 | -0.128 | 0.006 | -1.2 | 0.0008
C=CCNC(=O)[C@@H]1[C@H]2C(=O)O[C@H](c3ccccc3)[C@H](c3ccccc3)N2[C@H](c2ccc(O)cc2)[C@@]12C(=O)N(C(=O)OCCOC)c1ccccc12 | 0.0795 | -4.99 (inactive) | -0.848 (inactive) | 1.04 (inactive) | -0.0406 (inactive) | 1.56 | -0.0375 | 0.677 | 0.76 | 0.951
CC(C)N1C(=O)[C@@]2(c3ccc([N+](=O)[O-])cc3)CC(=O)N(CC34CC5CC(CC(C5)C3)C4)[C@@H]2c2ccc(CO)cc21 | -0.61 | -0.36 (inactive) | -0.292 (inactive) | 0.452 (inactive) | -0.41 (inactive) | -0.842 | 0.195 | -1.81 | -0.858 | 0.453
C=CCNC(=O)[C@@H]1[C@H]2C(=O)O[C@H](c3ccccc3)[C@H](c3ccccc3)N2[C@H](c2ccccc2OCCO)[C@@]12C(=O)Nc1ccc(C#CC3=CCCCC3)cc12 | 0.248 | -6.58 (inactive) | -1.43 (inactive) | -1.42 (inactive) | -1.45 (inactive) | 0.562 | 0.592 | 0.192 | 0.255 | 1.91
CC(C)C[C@@H]1NC(=O)[C@@H]2C[C@H](C(=O)NCCCCCC[N+](C)(C)C)[C@H](c3ccc(O)cc3)N2C1=O | 0.0505 | 0.0436 (inactive) | -0.555 (inactive) | -0.532 (inactive) | 0.0161 (inactive) | 0.313 | -0.0448 | 1.08 | 0.767 | 2.03
COC(=O)[C@@]1(Cc2ccc(F)cc2)[C@H]2c3cc(C(=O)N4CCCC4)n(Cc4cccc5ccccc45)c3C[C@H]2CN1C(=O)c1ccccc1 | 0.255 | -1.8 (inactive) | 0.233 (inactive) | 0.397 (inactive) | 0.422 (inactive) | 0.95 | 0.434 | 0.341 | -0.0286 | -0.408
COc1ccc([Si](C)(C)[C@@H]2[C@@H](CC(=O)N3CCC[C@H]3CO)O[C@]3(C(=O)N(C)c4c(Br)cc(C)cc43)[C@H]2C)cc1 | 0.29 | -2.39 (inactive) | 0.74 (inactive) | 6.67 (inactive) | 0.157 (inactive) | 0.367 | -0.103 | 0.178 | 0.67 | 1.43
